Data on three compounds can be found in PubChem BioAssay AID651871 (Sanford-Burnham Center for Chemical Genomics, 2012).

Structures are written as SMILES. Where “and” joins values, the source holds several entries; their conditions need not be identical. Identical values can stand only once.

This assay has as its system HL-1. As to the kind of experiment: cardiomyocyte survival under oxidative or metabolic stress – cell-based, panel, H9c2 and HL-1, ATP luminescence, set 2, SAR follow-up (AID 651871).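 Note: cells exposed to stressor for 2 h before ATP readout; reference of the scale not given here.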 Conditions: H9c2/HL-1 cardiomyocytes, 2-deoxyglucose stress, with 2-deoxyglucose, run 14, at 79 µM (top of the series).
In the case of `COc1ccc2nc(-c3cc(OC)c(OC)c(OC)c3)cc(C(=O)NCC(=O)Nc3ccc(C(C)=O)cc3)c2c1`, the activity (protection/inhibition) is 66%.

Turning to `COc1ccc2c(c1OC)C(=O)N1c3ccccc3C(=O)N(Cc3cccc(Cl)c3Cl)C21` (stereo not drawn), the activity (protection/inhibition) is 56.3% and -4.31%. For `CCOC(=O)c1cccc(NC(=O)CNC(=O)c2cc(-c3cc(OC)c(OC)c(OC)c3)nc3ccccc23)c1`, the activity (protection/inhibition) came to 83.5%.
